Assay outcomes: PubChem, National Center for Advancing Translational Sciences (NCATS)
HT1080 IDH1KD tx – toxicity to HT-1080 IDH1 knockdown cells (counter line). 360,000 compounds, 2% hits. Potency, µM (series often up to 46.1 µM), without a hit: at the top dose activity, negative = toxicity, actives largely listed as cytotoxic. HT-1080 IDH1 knockdown viability, ATP luminescence, 48 h. AID 686971;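 further: potency means the concentration at half of the fitted maximal effect; 0% = DMSO wells and -100% = cell-free medium wells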
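Assay cells: HT-1080 with IDH1 knockdown, 750 per well, RPMI/5% FBS. Exposure: 48 h at 37 °C following 2 h pre-incubation. Read: CellTiter-Glo luminescence; fitted concentration-response, curve class assigned.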
IL1B secr inh – blocks inflammasome-driven IL-1 beta release; THP-1 LPS/ATP IL-1B secretion, AlphaLISA, 16 h; hits give low values; activity change, % at 57.5 µM; 360,000 compounds, 4.7% hits; AID 743279; in the data active means activity change below about -50%; inconclusive means mostly about -30% to -49%
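THP-1 cells pretreated 1 hr with compounds (up to 57.5 uM final), then stimulated with LPS (250 ng/mL final) plus ATP (1.25 mM final); secreted IL-1B measured by AlphaLISA after 16 hr, decreased signal indicating inhibition.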
TDP1 cell noCPT – qHTS for Inhibitors of human tyrosyl-DNA phosphodiesterase 1 (TDP1): qHTS in cells in absence of CPT; DT40 Tdp1-/- hTDP1 cells, no CPT, ATP luminescence, 48 h; Potency, µM (doses to about 46.2 µM), without a hit: top-dose activity change, negative = growth inhibition, hits mostly inhibitors; 420,000 compounds, 15% hits; AID 686978, 2013; further: potency means the concentration at half of the fitted maximal effect; nearly all actives have a fitted effect of over 55% in size
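Compound effects on proliferation are scored in DT40 Tdp1-/-;hTDP1 cells in the absence of CPT. ATP levels (CellTiter-Glo luminescence) are recorded after a ≥48 hr, 37 °C incubation.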
DT40 TDP1 CPT – growth inhibition of DT40 Tdp1-/-;hTDP1 cells with camptothecin (screen for TDP1 inhibitors); chicken DT40 Tdp1-/-;hTDP1 cells + 20 nM CPT, ATP luminescence, 48 h; Potency, µM (series often up to 46.2 µM), for the others: at the highest dose activity change, negative = growth inhibition, hits mostly inhibitors; 420,000 compounds, 12% hits; AID 686979; further: potency means the concentration at half of the fitted maximal effect; nearly all actives have a fitted effect of over 55% in size
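Cell growth measured by CellTiter-Glo luminescence after a minimum 48 h, 37 C compound exposure with 20 nM CPT in Tdp1-knockout DT40 cells stably expressing hTDP1, seeded 400/well; qHTS titration format.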
HT1080NT lethal – kills 2HG-producing HT-1080-NT fibrosarcoma cells; HT-1080-NT fibrosarcoma viability, CellTiter-Glo ATP luminescence, 48 h; Potency, µM (doses to about 46.1 µM), inactives show at the top dose activity, negative = less viability, most hits filed as cytotoxic; 360,000 compounds, 1.6% hits; AID 686970;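 further: NT is the 2HG producing partner of a matched IDH1 knockdown line; potency means the concentration at half of the fitted maximal effect; 0% = DMSO-treated cells and -100% = media-only wells without cells; nearly all actives have a fitted effect of over 55% in size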
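HT-1080-NT fibrosarcoma cells (2HG-overproducing), 750 cells/well in RPMI with 5% FBS, dosed after 2 h and incubated 48 h at 37C. CellTiter-Glo luminescence normalized to DMSO and no-cell wells; concentration-response curves fitted and classed.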
12-LOX inh – inhibitors of human 12S-lipoxygenase ALOX12 | P18054 | purified 12hLO, xylenol orange hydroperoxide absorbance | Potency, µM (series often up to 108 µM), for inactives: at the highest dose activity change, negative = inhibition, hits mostly inhibitors | 580,000 compounds, 1.1% hits | AID 1671190; further: potency means the concentration at half of the fitted maximal effect
Target sequence (P18054 whole entry, looked up): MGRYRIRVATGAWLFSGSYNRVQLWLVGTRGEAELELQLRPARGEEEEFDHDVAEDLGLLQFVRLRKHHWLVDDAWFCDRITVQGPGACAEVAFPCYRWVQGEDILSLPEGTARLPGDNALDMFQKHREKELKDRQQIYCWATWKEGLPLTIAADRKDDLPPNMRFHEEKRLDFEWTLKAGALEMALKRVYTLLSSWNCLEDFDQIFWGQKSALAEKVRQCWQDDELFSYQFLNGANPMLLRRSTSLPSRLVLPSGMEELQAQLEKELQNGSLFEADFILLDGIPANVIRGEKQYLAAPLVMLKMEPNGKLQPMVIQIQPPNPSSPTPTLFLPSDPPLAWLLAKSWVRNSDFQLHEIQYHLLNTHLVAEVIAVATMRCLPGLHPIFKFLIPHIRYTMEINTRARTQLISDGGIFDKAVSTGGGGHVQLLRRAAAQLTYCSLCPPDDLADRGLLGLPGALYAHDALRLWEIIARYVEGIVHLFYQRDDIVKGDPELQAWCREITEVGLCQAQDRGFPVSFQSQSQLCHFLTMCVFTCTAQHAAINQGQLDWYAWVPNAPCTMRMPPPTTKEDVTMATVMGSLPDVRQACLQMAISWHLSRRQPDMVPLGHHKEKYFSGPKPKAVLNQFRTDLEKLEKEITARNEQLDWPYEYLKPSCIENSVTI
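Purified human 12hLO at 150 nM in 25 mM Hepes, 0.01% Triton X-100, pH 7.0, preincubated 15 min at room temperature with compound. Reaction started with 40 uM arachidonic acid, 30 min at room temperature. Hydroperoxide measured by Fe-xylenol orange, 573/405 nm absorbance ratio.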
The depositor's hits bear a star; [ ] = dose if it differs, or a comment. Many of the other results were omitted from the sample, so hits are more common in it than they were. Unless noted, the call rests on the fitted dose curve; in most records, active means well fitted curve in the direction sought with a large enough effect; inconclusive means small, poorly fitted or top-dose-only effect, or another doubt; inactive means no such curve, though single readings can be large; an effect the other way counts as inactive or inconclusive. Unless noted, on the % scale 0 is the no-effect control and ±100 the full control effect.

`N#Cc1ccc(S(=O)(=O)N2C[C@@H](Oc3cccnc3)C[C@H]2C(=O)N2CCCC2)cc1` gave 12-LOX inh 2%.
For COC(=O)c1nc2ccccc2nc1N1CCN(c2ccc(F)cc2)CC1 the results were 12-LOX inh -7%.
`CCNc1ncc2ncc(=O)n(C3CC3)c2n1` gave TDP1 cell noCPT -8%, DT40 TDP1 CPT inconclusive and 12-LOX inh inconclusive.
For O=C(CN1CCN(S(=O)(=O)c2ccc(F)cc2)CC1)Nc1cc(C(F)(F)F)ccc1Cl the results were HT1080 IDH1KD tx -5%, IL1B secr inh -18, TDP1 cell noCPT inconclusive, DT40 TDP1 CPT 21µM*, HT1080NT lethal -3% and 12-LOX inh 86%.
`Cc1nn(Cc2ccccc2)c(C)c1[C@@H]1C=C[C@@H](NC(=O)CC2(CC(=O)O)CCCC2)C1` gave 12-LOX inh 13%.
`COc1cc(/C=c2\[nH]c(=O)/c(=C/c3cc(OC)c(OC)c(OC)c3)[nH]c2=O)cc(OC)c1OC` gave TDP1 cell noCPT inconclusive and DT40 TDP1 CPT -4%.
`CC(C(=O)NCc1ccccc1Cl)n1ccc2cc(S(=O)(=O)N3CCCCC3)ccc21` (stereo not given) gave TDP1 cell noCPT 16µM*, DT40 TDP1 CPT 16µM* and 12-LOX inh -11%.
For O=C(COC(=O)c1ccc(O)cc1O)N=c1sccn1Cc1ccccc1Cl the results were HT1080 IDH1KD tx 0%, IL1B secr inh inconclusive, TDP1 cell noCPT inconclusive, DT40 TDP1 CPT inconclusive, HT1080NT lethal 0% and 12-LOX inh -16%.
`COc1ccccc1CNC(=O)c1cnc2sc(N3CCCCC3)nn2c1=O` gave TDP1 cell noCPT 23µM*, DT40 TDP1 CPT inconclusive and 12-LOX inh -24%.
CC(C)COC(=O)N1CCCCC1c1cc(C(=O)Nc2ccc3c(c2)OCO3)no1 (stereo not given) was read as HT1080 IDH1KD tx -17%, IL1B secr inh -19, TDP1 cell noCPT -51%, DT40 TDP1 CPT -58%, HT1080NT lethal -26% and 12-LOX inh 6%.
`CCOC(=O)CN(C)Cc1cn[nH]c1-c1ccc2cc(OC)ccc2c1` gave HT1080 IDH1KD tx -16%, IL1B secr inh -64*, TDP1 cell noCPT 13µM*, DT40 TDP1 CPT 16µM*, HT1080NT lethal -15% and 12-LOX inh inconclusive.
`COc1ccc(C(=O)NC(Cc2c[nH]c3ccccc23)C(=O)O)cc1` (stereo not given) gave HT1080 IDH1KD tx 9%, IL1B secr inh 9, TDP1 cell noCPT 6%, DT40 TDP1 CPT -4%, HT1080NT lethal 9% and 12-LOX inh 0%.
Cc1oc2cc(OCC(=O)NCc3ccccc3F)ccc2c(=O)c1Oc1ccccc1 was read as 12-LOX inh -2%.
Screening Cc1cccc(NC(=O)Cn2c(=O)n(Cc3ccccc3)c(=O)c3oc4ccccc4c32)c1C returned TDP1 cell noCPT 3.3µM*, DT40 TDP1 CPT 4.6µM* and 12-LOX inh -9%.
`Cc1ccc(CNC(=O)C23CN(Cc4ccccc4)CC2C(c2cccc([N+](=O)[O-])c2)=NO3)cc1` (stereo not given) gave HT1080 IDH1KD tx 5%, IL1B secr inh 0, TDP1 cell noCPT 21µM*, DT40 TDP1 CPT inconclusive, HT1080NT lethal 2% and 12-LOX inh 2%.
For COc1ccc(/C=C/c2cccc[n+]2C)c(O)c1 the results were HT1080 IDH1KD tx 5%, IL1B secr inh -13, TDP1 cell noCPT 18µM*, DT40 TDP1 CPT inconclusive, HT1080NT lethal 8% and 12-LOX inh inconclusive.
Screening O=C(CC(SCCO)c1ccc(F)cc1)c1ccco1 (stereo not given) returned HT1080 IDH1KD tx 8%, IL1B secr inh -27, TDP1 cell noCPT 16µM*, DT40 TDP1 CPT 18µM*, HT1080NT lethal 1% and 12-LOX inh 3%.
For COc1ccc(-c2nc(CSCC(=O)NCc3ccccc3)c(C)o2)cc1OC the results were 12-LOX inh -83%.
For COC(=O)C1=C(C(=O)OC)[C@@H]2N(Cc3ccccc3)c3ccccc3[C@@]23C[C@@H](C(=O)OC)N(C(=O)c2cc(C)oc2C)C3=N1 the results were HT1080 IDH1KD tx -6%, IL1B secr inh -15, TDP1 cell noCPT 18µM*, DT40 TDP1 CPT 23µM*, HT1080NT lethal -13% and 12-LOX inh inconclusive.
Screening COC(=O)CSc1nc(N)c2c3c(sc2n1)C(c1ccccc1)SC(c1ccccc1)C3 (stereo not given) returned HT1080 IDH1KD tx inconclusive, IL1B secr inh -100*, TDP1 cell noCPT 2.6µM*, DT40 TDP1 CPT 4.1µM* and HT1080NT lethal inconclusive.
COc1cc(C(=O)n2nc(-c3cccc(C)c3)nc2N)cc(OC)c1OC was read as 12-LOX inh -4%.
For CCCN(CCC)C(=O)CC(c1ccccc1)c1cc(C)ccc1O (stereo not given) the results were HT1080 IDH1KD tx inconclusive, IL1B secr inh -57*, TDP1 cell noCPT inconclusive, DT40 TDP1 CPT inconclusive, HT1080NT lethal inconclusive and 12-LOX inh 3%.
O=C1NC(=S)SC1=Cc1cc(Br)ccc1O was read as HT1080 IDH1KD tx -10%, IL1B secr inh inconclusive, TDP1 cell noCPT -13%, DT40 TDP1 CPT 29µM*, HT1080NT lethal -14% and 12-LOX inh 25µM*.
For CCN1C(=O)CC(N2CCN(c3ccc(C(=O)c4ccccc4)cc3)CC2)C1=O (stereo not given) the results were HT1080 IDH1KD tx -1%, IL1B secr inh -28, TDP1 cell noCPT 23µM*, DT40 TDP1 CPT inconclusive, HT1080NT lethal -2% and 12-LOX inh 6%.
For N#Cc1ccc(N2CCN(C(=O)c3cccc(C(F)(F)F)c3)CC2=O)cc1 the results were 12-LOX inh 7%.
